Data as given in PubChem BioAssay (NCI).
This is part of a sample that, as a whole, favours compounds with a hit. Of some 83,000 tested, about 20% had one in any assay.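 Treatment: one concentration, 48 hours, 96-well format. Scoring: percent growth, with anything below 10 considered active.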 Values without a mark were called inactive. Activity calls are given as the source filed them.

system: SR leukemia; assay: NCI-60 one-dose screen, 48 h (100 = growth as untreated, 0 = no growth, -100 = all killed); settings: 10 µM unless noted

Q: How did the growth turn out when `Nc1nc(N)nc(N2CCCCC2)n1` was run?
A: 97.9%

Q: Which growth does the source give for `O=C1NCC2CCCC1C2` (configuration not stated) here?
A: 110%

Q: Which growth does the source give for `Cc1cc(CO)c(O)c(CO)c1` here?
A: 77.8%

Q: How did the growth turn out when `C#CC(O)c1ccccc1` (configuration not stated) was run?
A: 106%

Q: How did the growth turn out when `COc1ccc(Br)c(C=O)c1` was run?
A: 8.35% (active)

Q: `COC(c1ccc2c(c1)OCO2)C(C)Br` (configuration not stated) was tested. Which growth did it give?
A: 88.6%

Q: With `O=C(O)c1ccccc1Cc1ccc2c(c1)CCCC2` as the compound, how does the growth read?
A: 106%

Q: `O=[N+]([O-])c1ccc(-c2nc(N(CCO)CCO)c3ccccc3n2)o1` was tested. Which growth did it give?
A: 2.69% (active)

Q: `O=Cc1ccc(Cl)c(Cl)c1` was tested. Which growth did it give?
A: 98%

Q: How did the growth turn out when `CCC(C)C1CCC(O)CC1` (configuration not stated) was run?
A: 93.7%

Q: Which growth does the source give for `CC(C)c1ncc([N+](=O)[O-])n1C` here?
A: 106%

Q: `COc1ccc(/C=C\C(=O)/C=C/c2ccc(OC)cc2)cc1` was tested. Which growth did it give?
A: 17.7%

Q: How did the growth turn out when `Nc1cc2c(cc1Cl)C(=O)c1ccccc1C2=O` was run?
A: 59.8%

Q: Which growth does the source give for `Cc1ccc(Cc2ccc(C)cc2)cc1` here?
A: 102%

Q: For `N#C/C(=C\c1ccc2c(c1)OCO2)c1ccccc1`, which growth is on record?
A: 14.2%

Q: For `CCOC(=O)c1c[nH][nH]c1=O`, which growth is on record?
A: 109%

Q: `O=c1[nH]c(=O)c2cc(Cl)cc(Cl)c2[nH]1` was tested. Which growth did it give?
A: 94.3%

Q: With `CC(=O)c1cc(O)ccc1O` as the compound, how does the growth read?
A: 94.2%

Q: For `Nc1ccn(C2CC(N)C(CO)O2)c(=O)n1` (configuration not stated), which growth is on record?
A: 54.5%

Q: How did the growth turn out when `CNc1ccccc1C(N)=O` was run?
A: 109%

Q: With `Cn1c(=O)[nH]c2ccccc2c1=O` as the compound, how does the growth read?
A: 100%

Q: Which growth does the source give for `CCOC(=O)C(C#N)=C1CCN(C)CC1` here?
A: 79.9%

Q: `NNC(=O)c1ccccc1N` was tested. Which growth did it give?
A: 156%

Q: With `COC(CCCl)c1ccc(Cl)cc1` (configuration not stated) as the compound, how does the growth read?
A: 90.2%

Q: For `C=CCC(OC(C)=O)c1ccc(OC)c(OC)c1` (configuration not stated), which growth is on record?
A: 35.3%

Q: `COc1ccc(C2CCCCC2=O)cc1` (configuration not stated) was tested. Which growth did it give?
A: 103%

Q: For `O=[N+]([O-])c1c(Cl)ncnc1Cl`, which growth is on record?
A: 96%

Q: How did the growth turn out when `CCN(CC)c1ccc2nc3ccc(N=Nc4ccc(N(C)C)cc4)cc3[n+](-c3ccccc3)c2c1` was run?
A: -18.3% (active)

Q: Which growth does the source give for `c1ccc2[nH]c(Cc3nc4ccccc4[nH]3)nc2c1` here?
A: 100%

Q: Which growth does the source give for `CC1=CC(=Nc2ccc(N(C)C)cc2)C=C(C)C1=O` here?
A: 88.1%

Q: Which growth does the source give for `N#CCCN1C(=O)CCC1C(=O)O` (configuration not stated) here?
A: 92.9%

Q: `O=C(O)Cc1cccc2ccccc12` was tested. Which growth did it give?
A: 94.5%

Q: For `Cc1nc(C)c(C(=O)O)cc1C(=O)O`, which growth is on record?
A: 100%

Q: For `Clc1ccc(/C=C/c2ccccn2)cc1`, which growth is on record?
A: 98.2%

Q: `N#CC1(O)CCCCC1` was tested. Which growth did it give?
A: 91.6%

Q: How did the growth turn out when `CCNc1ncnc2[nH]ncc12` was run?
A: 143%

Q: How did the growth turn out when `CC12CCC3c4ccc(O)cc4CCC3C1CCC2=O` (configuration not stated) was run?
A: 67.4%
